Results as given in the supplement of paper PMC10105736.
Values without a mark were called inactive.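 The calls were made as follows: active = MAPPIT score above the 99th percentile of random reference set scores in the same batch; inactive = at or below it.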

How the values were obtained:
Assay in all cases: MAPPIT interaction score (arbitrary units); higher = stronger binary interaction signal, active = hit call of the paper
[1] = target: CG3651; settings: MAPPIT configuration: N-N; pair source set: RRS
[2] = target: CG3792; settings: MAPPIT configuration: N-C; pair source set: screen_4
[3] = target: Dpm3; settings: MAPPIT configuration: N-C; pair source set: screen_3
[4] = target: CG42245; settings: MAPPIT configuration: N-N; pair source set: RRS
[5] = target: CG42512; settings: MAPPIT configuration: N-C; pair source set: RRS
[6] = target: Orco; settings: MAPPIT configuration: N-C; pair source set: Lit-BM-16
[7] = target: CG42659; settings: MAPPIT configuration: N-C; pair source set: screen_4
[8] = target: Traf-like; settings: MAPPIT configuration: N-N; pair source set: Lit-BS-16
[9] = target: CG42831; settings: pair source set: RRS
[10] = target: CG4325; settings: MAPPIT configuration: N-N; pair source set: DPIM
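Also: HEK293T cells with Epo stimulation, STAT-responsive firefly luciferase reporter, fold induction versus unstimulated cells divided by the larger fold induction of two negative controls lacking either bait or prey.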

B1: mex1 (protein)
chain: MCNALCECLKCPGKVVCCCCSCACKMLLSIVFSALLMVVVIGLIVYFTVFYHKDKNTDEVQKQVAQLTPIVKRSIRDYFNKEY
[1]
  MAPPIT interaction score: 0.00975

B2: Syngr (protein)
chain: MDMLNQILSINNGGAYGGGKAGGAFDPLTFAMKPQVVIRALCWLFSVVVFGCISSEGWTEKDGKEYCLYNGDGMACKYGNMVGVFGFLASMGFMGGEFLFERMSSVKSRKRYVMADMGFSALWTFMYFVAFLYLWSQWSSSAPPPLGIGAGSMKTAIWFCLFSIVSWALCALMAYKRFLIGAGDEFTSAFETDPANVVHQQAYGYSMDNDNDQYSASPFGQPQQGGMEQQQSGMEYQQPTY
[2]
  MAPPIT interaction score: -0.645
[3]
  MAPPIT interaction score: -1.36

B3: Dhfr (protein)
chain: MLRFNLIVAVCENFGIGIRGDLPWRIKSELKYFSRTTKRTSDPTKQNAVVMGRKTYFGVPESKRPLPDRLNIVLSTTLQESDLPKGVLLCPNLETAMKILEEQNEVENIWIVGGSGVYEEAMASPRCHRLYITKIMQKFDCDTFFPAIPDSFREVAPDSDMPLGVQEENGIKFEYKILEKHS
[4]
  MAPPIT interaction score: 0.497

B4: Orco (protein)
chain: MTTSMQPSKYTGLVADLMPNIRAMKYSGLFMHNFTGGSAFMKKVYSSVHLVFLLMQFTFILVNMALNAEEVNELSGNTITTLFFTHCITKFIYLAVNQKNFYRTLNIWNQVNTHPLFAESDARYHSIALAKMRKLFFLVMLTTVASATAWTTITFFGDSVKMVVDHETNSSIPVEIPRLPIKSFYPWNASHGMFYMISFAFQIYYVLFSMIHSNLCDVMFCSWLIFACEQLQHLKGIMKPLMELSASLDTYRPNSAALFRSLSANSKSELIHNEEKDPGTDMDMSGIYSSKADWGAQFRAPSTLQSFGGNGGGGNGLVNGANPNGLTKKQEMMVRSAIKYWVERHKHVVRLVAAIGDTYGAALLLHMLTSTIKLTLLAYQATKINGVNVYAFTVVGYLGYALAQVFHFCIFGNRLIEESSSVMEAAYSCHWYDGSEEAKTFVQIVCQQCQKAMSISGAKFFTVSLDLFASVLGAVVTYFMVLVQLK
[5]
  MAPPIT interaction score: 0.963
[6]
  MAPPIT interaction score: -0.077

B5: esg (protein)
chain: MHTVEDMLVEKNYSKCPLKKRPVNYQFEAPQNHSNTPNEPQDLCVKKMEILEENPSEELINVSDCCEDEGVDVDHTDDEHIEEEDEDVDVDVDSDPNQTQAAALAAAAAVAAAAAASVVVPTPTYPKYPWNNFHMSPYTAEFYRTINQQGHQILPLRGDLIAPSSPSDSLGSLSPPPHHYLHGRASSVSPPMRSEIIHRPIGVRQHRFLPYPQMPGYPSLGGYTHTHHHHAPISPAYSENSYYSMRSMTPESSCSSSLPEDLSLKHKNLNLNLNTSQPGEQAAAKTGDMSPETMPNASAKKDKNQPPRYQCPDCQKSYSTFSGLTKHQQFHCPAAEGNQVKKSFSCKDCDKTYVSLGALKMHIRTHTLPCKCNLCGKAFSRPWLLQGHIRTHTGEKPFSCQHCHRAFADRSNLRAHLQTHSDIKKYSCTSCSKTFSRMSLLTKHSEGGCPGGSAGSSSSSELNYAGYAEP
[7]
  MAPPIT interaction score: 0.721
[8]
  MAPPIT interaction score: 0.713

B6: dan (protein)
chain: MNIRMGTKGKRPLRSLTPRDKIHAIQRIHDGESKASVARDIGVPESTLRGWCKNEDKLRFMSRQSATDNLCADALGDKMDGGGGGGGGAGGGGLLGPPEKRQRLDGALPLNFSNKLKFDELAFKRSPLNGLDYSTNKNLADLGYNGLPVDYAAFNGGVKAKVFGADINRPAADPSLNAISPLSSLTHLSGLTGISQSPLAISFNELTTNLNLLAQLNPGLAAMSGLNSFPAGAGNLRTPKPSGQTPLQVQSPRSDSGDRSAQGLSVKNWAKQKPGEGQGSLNLSIKNEGKGGDIKSPSPSIAPSQMGGPMTLSNLAEDPLLYWLKSQQTMLGLNPLYPPTIPMGVTSPPIRSSTPQHMSQLAQTPPIPSAPLTPSSTPSGSLDEKNAAWYNWCKAFGASLHTLNPNAATLAALQANQLQQQVATTAAEGGSMGDPSNILYSHLTKETETPSVRSLSSNEQNPEADEATETDLDGEVEPEASGKPEDLSAAGKVMTPSQSPIAHSSGSRSPEPKAKTKTPETTNSTSECKKILDNMLFKMGGMEATGPLMPEQGSSESEGSFQDTSNPHTNNNDVSASNNNNNNNSNKTDEEEKAKYLDCTADEDIEAIRHGEKFLQWLENCSNPRVTAVQLMQLRFLIAAIKSGNETPMIEKSALPEDSEEHAAEEEGSGRGKSRRRK
[9]; MAPPIT configuration: N-C
  MAPPIT interaction score: 0.788
[9]; MAPPIT configuration: N-N
  MAPPIT interaction score: 0.273

B7: mfrn (protein)
chain: MNIDDYESLPTTSVGVNMTAGAIAGVLEHVVMYPLDSVKTRMQSLSPPTKNMNIVSTLRTMITREGLLRPIRGASAVVLGAGPAHSLYFAAYEMTKELTAKFTSVRNLNYVISGAVATLIHDAISSPTDVIKQRMQMYNSPYTSVVSCVRDIYKREGFKAFYRAYGTQLVMNLPYQTIHFTTYEFFQNKMNLERKYNPPVHMAAGAAAGACAAAVTTPLDVIKTLLNTQETGLTRGMIEASRKIYHMAGPLGFFRGTTARVLYSMPATAICWSTYEFFKFYLCGLDADQYKSSITGSSEPRKADYVLPRTTDEEQIDQEREAAKEKDTTATLHSAPTSVNASGAIKTVCELSTRPAGPTINLHTRHTDVKSPYERGFST
[10]
  MAPPIT interaction score: -0.276
